Assay [1] in a line: qHTS for Inhibitors of Plasmodium falciparum (CP250) proliferation (AID 504320).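 Also: plate controls were DMSO vehicle for no effect and 0.29 µM artemisinin control for full effect.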 Put shortly: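 Parasite growth measured as SYBR Green DNA fluorescence (ex 485, em 535 nm) after overnight lysis following 72 h culture at 37 °C, 0.3% parasitemia, 2.5% hematocrit. Values normalized against DMSO and 0.29 uM artemisinin controls, with plate-stack correction.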
(qHTS replaces the single test concentration by a dilution series.)

The target of assay [2] is Atrial natriuretic peptide receptor 1 (Homo sapiens) (UniProt P16066). Description: Natriuretic polypeptide receptor (hNpr1) antagonism - Pilot CMLD screen (AID 1347052; calls by dose curve;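 also: HEK293 cells with hNpr1 stimulated by hNppA peptide at 0.1 nM; cGMP level read as GloSensor luciferase luminescence after agonist stimulation; % is scaled to controls: 0 for no effect and ±100 for the full control effect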).
Atrial natriuretic peptide receptor 1 (Homo sapiens), sequence (P16066 whole entry, looked up): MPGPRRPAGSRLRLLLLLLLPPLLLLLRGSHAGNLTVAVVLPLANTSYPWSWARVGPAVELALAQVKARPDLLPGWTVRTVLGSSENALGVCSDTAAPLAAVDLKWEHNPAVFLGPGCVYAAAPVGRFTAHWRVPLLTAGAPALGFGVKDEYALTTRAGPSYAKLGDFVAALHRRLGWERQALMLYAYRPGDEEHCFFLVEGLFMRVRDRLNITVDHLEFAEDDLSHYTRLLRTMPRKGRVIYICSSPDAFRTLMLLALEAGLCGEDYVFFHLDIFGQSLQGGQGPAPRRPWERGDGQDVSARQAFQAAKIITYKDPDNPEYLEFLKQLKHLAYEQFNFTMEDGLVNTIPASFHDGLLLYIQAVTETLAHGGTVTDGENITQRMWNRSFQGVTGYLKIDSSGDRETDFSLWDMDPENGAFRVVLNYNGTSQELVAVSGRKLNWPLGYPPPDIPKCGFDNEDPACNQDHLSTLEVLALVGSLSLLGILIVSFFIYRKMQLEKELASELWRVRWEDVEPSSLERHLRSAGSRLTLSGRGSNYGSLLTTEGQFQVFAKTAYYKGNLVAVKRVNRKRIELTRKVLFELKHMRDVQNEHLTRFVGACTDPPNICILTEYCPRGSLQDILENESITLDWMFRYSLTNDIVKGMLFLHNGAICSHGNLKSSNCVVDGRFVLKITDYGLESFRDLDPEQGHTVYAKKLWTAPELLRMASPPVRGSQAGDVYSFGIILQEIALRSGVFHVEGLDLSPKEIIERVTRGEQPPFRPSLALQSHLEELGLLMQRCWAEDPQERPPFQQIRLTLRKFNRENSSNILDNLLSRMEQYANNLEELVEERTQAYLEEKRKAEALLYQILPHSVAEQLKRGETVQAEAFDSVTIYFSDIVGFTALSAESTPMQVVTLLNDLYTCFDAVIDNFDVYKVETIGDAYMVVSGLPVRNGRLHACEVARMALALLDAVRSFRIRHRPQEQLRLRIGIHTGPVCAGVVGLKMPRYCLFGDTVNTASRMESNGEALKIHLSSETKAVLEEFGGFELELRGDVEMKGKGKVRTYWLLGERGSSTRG
The target of assay [3] is Cytochrome P450 2C9 (Homo sapiens) (UniProt P11712). Description: qHTS Assay for Inhibitors and Substrates of Cytochrome P450 2C9 (AID 883). Also: % is scaled to controls: 0 for no effect and ±100 for the full control effect; nearly all actives have a fitted effect of over 60% in size. Put shortly:
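Human CYP2C9 (10nM) hydroxylated Luciferin-H (100uM, at its KM) to luciferin in 25mM KPO4. Compound was preincubated 10 min at 37C, then NADPH regeneration started a 60 min reaction at 37C. Luminescence was read after detection reagent, normalized to 57uM sulphaphenazole.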

The target in assay [4] is Cytochrome P450 3A4 (Homo sapiens) (UniProt P08684). Put plainly: qHTS Assay for Inhibitors and Substrates of Cytochrome P450 3A4 (AID 884). Also: potency is read from the fitted curve at half-maximal effect; nearly all actives have a fitted effect of over 50% in size. The method, boiled down:
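Luminescent readout of luciferin produced by CYP3A4 (20 nM) dealkylation of Luciferin-PPXE, 25 uM (its KM). NADPH-driven reaction ran 60 min at RT after 10 min compound preincubation; data scaled to 57 uM ketoconazole as 100% inhibition.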

The target is the same in assay [5]. Description: qHTS Assay for Activators of Cytochrome P450 3A4 (AID 885). Also: nearly all actives have a fitted effect of over 65% in size. The method, boiled down:
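Using 20nM recombinant human CYP3A4 in potassium phosphate (200mM), substrate Luciferin-PPXE at 25uM, luminescent luciferin detection followed a 60-min RT NADPH reaction; data scaled to 57 uM ketoconazole.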

Assay [6] deals with Cytochrome P450 2D6 (Homo sapiens) (UniProt P10635). Description: qHTS Assay for Inhibitors and Substrates of Cytochrome P450 2D6 (AID 891).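 Also: luciferin methyl ether substrate demethylated by CYP2D6 with NADPH regeneration; % is scaled to controls: 0 for no effect and ±100 for the full control effect; nearly all actives have a fitted effect of over 60% in size.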 The method, boiled down:
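Luminescent read-out of luciferin formed by 5 nM human CYP2D6 demethylating 30 uM Luciferin-ME EGE (Km level) over 60 min at room temperature after NADPH regeneration addition. Data normalized to full inhibition by 1.43 uM quinidine.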

In assay [7] the target is Cytochrome P450 2C19 (Homo sapiens) (UniProt P33261). Put plainly: qHTS Assay for Inhibitors and Substrates of Cytochrome P450 2C19 (AID 899). Also: % is scaled to controls: 0 for no effect and ±100 for the full control effect; nearly all actives have a fitted effect of over 60% in size. Put shortly: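 Human CYP2C19 (5nM) with Luciferin-H EGE at 10uM (its KM) in 50mM KPO4 was preincubated with compound for 10 min at 37C. NADPH regeneration started a 60 min 37C reaction. Luciferin was read by luminescence, normalized to 57uM ketoconazole.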
Cytochrome P450 2C19 (Homo sapiens), sequence (P33261 whole entry, looked up): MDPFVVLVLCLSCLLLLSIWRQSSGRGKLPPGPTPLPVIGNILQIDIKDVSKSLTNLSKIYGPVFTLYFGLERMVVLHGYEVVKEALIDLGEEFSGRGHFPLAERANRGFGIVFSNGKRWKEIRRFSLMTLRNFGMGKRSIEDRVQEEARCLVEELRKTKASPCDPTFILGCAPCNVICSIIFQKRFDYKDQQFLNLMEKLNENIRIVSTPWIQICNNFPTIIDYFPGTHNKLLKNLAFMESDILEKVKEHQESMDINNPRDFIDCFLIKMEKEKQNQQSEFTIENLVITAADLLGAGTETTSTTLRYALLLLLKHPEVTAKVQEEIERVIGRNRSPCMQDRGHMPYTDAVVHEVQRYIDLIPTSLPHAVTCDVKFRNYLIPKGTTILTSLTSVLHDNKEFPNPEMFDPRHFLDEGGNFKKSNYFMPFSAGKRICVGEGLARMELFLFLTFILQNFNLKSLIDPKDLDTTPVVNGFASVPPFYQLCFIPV

A further assay concerns the target Furin (Homo sapiens) (UniProt P09958). Description: Furin counterscreen qHTS for Zika virus inhibitors (AID 1347149). Also: nearly all actives have a fitted effect of over 70% in size.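 As to activity change, negative = inhibition: purified recombinant full-length human furin enzyme at 5 nM; fluorescence gain from furin cutting a BOC-RVRR-AMC peptide substrate over 15 min; top concentration of the series differs between compounds; plate controls were no-inhibitor control for no effect and no-enzyme control for full effect.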 The method, boiled down: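 Counterscreen measures cleavage of 2 microM BOC-RVRR-AMC, below its ~15 microM Km, by 5 nM full-length human furin at pH 7.0 after a 15-min compound preincubation. Inhibition derives from the 15-min fluorescence increase at 37C.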
(A counterscreen serves to expose hits that act by an unwanted route or on another target.)

For assay [8], the system named is Zika virus NS2B-NS3 protease (unlinked). Put plainly: Optimization of GU AMC qHTS for Zika virus inhibitors: Unlinked NS2B-NS3 protease assay (AID 1347151). Also: nearly all actives have a fitted effect of over 80% in size. Also: potency is read from the fitted curve at half-maximal effect.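 As to activity change, negative = inhibition: 0% = no-inhibitor control and -100% = no-enzyme control.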 The method, boiled down: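 Noncovalent NS2B hydrophilic domain–NS3 protease complex (25 nM final) in 10 mM Tris-HCl pH 8.0, 0.01% Tween 20; AMC substrate, room temperature 15 min (~20% conversion); fluorescence change normalized, 4-parameter Hill fit.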

The nature of assay [9]: ZIKV-mCherry secondary qHTS for Zika virus inhibitors (AID 1347158). Also: top concentration of the series differs between compounds. The method, boiled down:
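Percent infection is the share of Hoechst-identified Vero nuclei with mCherry signal above 450 RFU (3 SD over negative controls). Cells were infected with recombinant ZIKV-mCherry at MOI 1 after compound addition and imaged 48–72 h later.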

The subject of assay [10] is Zika virus NS2B-NS3 protease (linked). Description: 384 well plate NINDS AMC confirmatory qHTS for Zika virus inhibitors (AID 1347163). Also: nearly all actives have a fitted effect of over 50% in size. Also: potency is read from the fitted curve at half-maximal effect.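 As to activity change, negative = inhibition: linked protease at 5 30 or 60 nM final depending on run; fluorescence of AMC released from Ac-VKTGKR-AMC peptide cleaved by the protease; top concentration of the series differs between compounds; 0% = no-inhibitor control and -100% = no-enzyme control.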 The method, boiled down:
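Fluorescence at 355/460 nm was read after 25 minutes of cleavage of 30 microM Ac-VKTGKR-AMC at room temperature, in the dark. Before substrate addition, compounds (up to 1 mM final) sat ~15 minutes with 5, 30 or 60 nM linked protease. Signals were normalized to no-enzyme and no-inhibitor wells.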

In assay [11] the test system is Zika virus NS2B-NS3 protease (linked construct). Put plainly: 384 well plate NINDS Rhodamine confirmatory qHTS for Zika virus inhibitors (AID 1347164).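 Also: fluorescence from protease cleavage of Ac-LKRR-rhodamine 110 substrate; potency is read from the fitted curve at half-maximal effect; nearly all actives have a fitted effect of over 65% in size.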 The method, boiled down: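 Linked NS2B-NS3 protease (final 5, 30 or 60 nM) preincubated ~15 minutes with compounds, then 10 microM Ac-LKRR-Rhodamine 110 added. Fluorescence (485/538 nm) read after 25 minutes at room temperature, normalized to no-enzyme and no-inhibitor controls.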

The nature of assay [12]: Vero cells viability qHTS for Zika virus inhibitors (AID 1347167). Also: potency is read from the fitted curve at half-maximal effect. Put shortly:
(§1)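 To flag cytotoxic protease inhibitors, viability is measured by ATP-dependent luminescence (CellTiter Glo) after cells attached overnight receive compound for 24 to 48 hours in DMEM with 4% FBS.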

Assay [13] has as its system Zika virus NS2B-NS3 protease (linked construct). Put plainly: Confirmatory screen NINDS AMC qHTS for Zika virus inhibitors (AID 1347152). Also: nearly all actives have a fitted effect of over 70% in size. Also: potency is read from the fitted curve at half-maximal effect.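 As to activity change, negative = inhibition: AMC fluorescence gain from cleaved Bz-Nle-KRR-AMC substrate over 15 min; top concentration of the series differs between compounds; 0% = no-inhibitor control and -100% = no-enzyme control.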 Put shortly: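 Linked NS2B-NS3 protease, 1 nM, in 10 mM Tris-HCl pH 8.0, 0.01% Tween 20; compounds preincubated 15 min at room temperature. Nle-KRR-AMC 10 microM (Km 18.3 µM); 15-min fluorescence change (340/450 nm) fitted to 4-parameter Hill.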

The test system of assay [14] is Zika virus NS2B-NS3 protease (unlinked complex). Put plainly: Confirmatory screen GU AMC qHTS for Zika virus inhibitors (AID 1347153). Also: nearly all actives have a fitted effect of over 70% in size. Also: potency is read from the fitted curve at half-maximal effect.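 As to activity, negative = inhibition: percent inhibition with 0% = no inhibitor control and 100% = no enzyme control.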 Put shortly: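 Unlinked enzyme 25 nM, Tris pH 8.0/0.01% Tween 20; cpd 15 min RT, dark; + AMC substrate 10 µM (Km 18.3 µM); 340/450 nm read at t0 and 15 min; % inhibition → 4-param fit.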
The test system of assay [15] is Zika virus NS2B-NS3 protease. Put plainly: Primary screen GU AMC qHTS for Zika virus inhibitors (AID 1347154). Also: potency is read from the fitted curve at half-maximal effect; nearly all actives have a fitted effect of over 70% in size. Put shortly:
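Unlinked Zika NS2B hydrophilic domain/NS3 protease domain noncovalent complex (25 nM final) in 10 mM Tris-HCl pH 8.0, 0.01% Tween 20, with AMC peptide substrate. Fluorescence (ex 340, em 450 nm) change over 15 min, room temperature; percent inhibition fitted to 4-parameter Hill equation.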

Assay [16] in a line: Confirmatory screen NINDS Rhodamine qHTS for Zika virus inhibitors (AID 1347161). Also: nearly all actives have a fitted effect of over 60% in size. Also: potency is read from the fitted curve at half-maximal effect.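 As to activity change, negative = inhibition: purified Zika NS2B-NS3 protease with linked NS2B cofactor domain and Rhodamine110 peptide substrate; plate controls were no-inhibitor control for no effect and no-enzyme control for full effect.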 The method, boiled down: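 Kinetic fluorescence (Ex 480 nm, Em 540 nm) over 15 min with 1.5 microM Rhodamine110 peptide and 25 nM linked protease.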
The nature of assay [17]: HepG2 cells viability qHTS for Zika virus inhibitors (AID 1347168). Also: potency is read from the fitted curve at half-maximal effect. Put shortly: as §1
A short description of assay [18]: Primary qHTS for small molecule stabilizers of the endoplasmic reticulum resident proteome: Secreted ER Calcium Modulated Protein (SERCaMP) assay (AID 1508630). Also: % is scaled to controls: 0 for no effect and ±100 for the full control effect. Put shortly: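 The SH-SY5Y reporter protocol was run at 3 concentrations up to 38.3 uM (primary) or 11 concentrations (follow-up): 16 h compound, 100 nM thapsigargin for 4 h, then extracellular luciferase luminescence.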

Assay [19] in a line: Tertiary RLuc qRT-PCR qHTS assay for Zika virus inhibitors (AID 1347169). Also: top concentration of the series differs between compounds; % is scaled to controls: 0 for no effect and ±100 for the full control effect; nearly all actives have a fitted effect of over 55% in size. The method, boiled down: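 Vero cells (1,000/well) infected with recombinant ZIKV-RLuc (Cambodian) at MOI 1-2 after compound addition, 48-72 hrs at 37 degrees C. Live-cell Renilla luciferase substrate added; luminescence read after 1-1.5 hrs.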
In general terms: Quantitative PCR measures a nucleic acid by following its amplification.

Assay [20] has as its target Catechol O-methyltransferase (Homo sapiens) (UniProt P21964). Put plainly: Confirmatory Screen for Target Class Profiling of Small Molecule Inhibitors of Methyltransferases (AID 1745852; calls by dose curve; also: potency is read from the fitted curve at half-maximal effect). The note with it: MTase-Glo luminescence, SAH detection, recombinant enzyme; measured here: COMT max response; stronger effect = lower value.
In assay [21] the target is Guanidinoacetate N-methyltransferase (Homo sapiens) (UniProt Q14353). The description is as above. The note with it: activity change, negative = inhibition: at 57.3 µM (top of the series) unless noted.
The target of assay [22] is Nicotinamide N-methyltransferase (Homo sapiens) (UniProt P40261). The assay is described as above. The note with it: MTase-Glo luminescence, SAH detection, recombinant enzyme; measured here: NNMT max response; stronger effect = lower value.
Nicotinamide N-methyltransferase (Homo sapiens), sequence (P40261 whole entry, looked up): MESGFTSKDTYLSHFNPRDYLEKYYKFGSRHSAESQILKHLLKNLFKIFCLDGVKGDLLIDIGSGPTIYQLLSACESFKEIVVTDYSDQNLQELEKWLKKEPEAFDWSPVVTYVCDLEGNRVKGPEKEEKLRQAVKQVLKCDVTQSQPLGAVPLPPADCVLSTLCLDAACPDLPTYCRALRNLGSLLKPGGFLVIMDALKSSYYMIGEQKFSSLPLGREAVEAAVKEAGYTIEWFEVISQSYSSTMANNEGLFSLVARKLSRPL
The target in assay [23] is Phenylethanolamine N-methyltransferase (Homo sapiens) (UniProt P11086). The assay is described as above. The note with it: MTase-Glo luminescence, SAH detection, recombinant enzyme; measured here: PNMT max response; stronger effect = lower value.
Phenylethanolamine N-methyltransferase (Homo sapiens), sequence (P11086 whole entry, looked up): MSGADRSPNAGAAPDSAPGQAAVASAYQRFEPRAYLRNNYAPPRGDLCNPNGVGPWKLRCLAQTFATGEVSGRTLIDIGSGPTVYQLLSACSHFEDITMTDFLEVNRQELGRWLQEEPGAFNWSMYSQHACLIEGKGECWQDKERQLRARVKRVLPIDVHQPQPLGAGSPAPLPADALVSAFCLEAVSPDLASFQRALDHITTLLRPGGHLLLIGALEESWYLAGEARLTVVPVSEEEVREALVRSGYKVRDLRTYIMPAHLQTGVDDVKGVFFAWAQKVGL

Each structure is given as a SMILES string. Inconclusive results are not listed. Calls of active or inactive are those of the source. Unless noted, calls follow the shape of the dose curve; as a rule, active = well fitted curve in the direction sought with a large enough effect; inconclusive = small, poorly fitted or top-dose-only effect, or another doubt; inactive = no such curve, though single readings can be large; an effect the other way counts as inactive or inconclusive.

Furin (Homo sapiens), sequence (P09958 whole entry, looked up): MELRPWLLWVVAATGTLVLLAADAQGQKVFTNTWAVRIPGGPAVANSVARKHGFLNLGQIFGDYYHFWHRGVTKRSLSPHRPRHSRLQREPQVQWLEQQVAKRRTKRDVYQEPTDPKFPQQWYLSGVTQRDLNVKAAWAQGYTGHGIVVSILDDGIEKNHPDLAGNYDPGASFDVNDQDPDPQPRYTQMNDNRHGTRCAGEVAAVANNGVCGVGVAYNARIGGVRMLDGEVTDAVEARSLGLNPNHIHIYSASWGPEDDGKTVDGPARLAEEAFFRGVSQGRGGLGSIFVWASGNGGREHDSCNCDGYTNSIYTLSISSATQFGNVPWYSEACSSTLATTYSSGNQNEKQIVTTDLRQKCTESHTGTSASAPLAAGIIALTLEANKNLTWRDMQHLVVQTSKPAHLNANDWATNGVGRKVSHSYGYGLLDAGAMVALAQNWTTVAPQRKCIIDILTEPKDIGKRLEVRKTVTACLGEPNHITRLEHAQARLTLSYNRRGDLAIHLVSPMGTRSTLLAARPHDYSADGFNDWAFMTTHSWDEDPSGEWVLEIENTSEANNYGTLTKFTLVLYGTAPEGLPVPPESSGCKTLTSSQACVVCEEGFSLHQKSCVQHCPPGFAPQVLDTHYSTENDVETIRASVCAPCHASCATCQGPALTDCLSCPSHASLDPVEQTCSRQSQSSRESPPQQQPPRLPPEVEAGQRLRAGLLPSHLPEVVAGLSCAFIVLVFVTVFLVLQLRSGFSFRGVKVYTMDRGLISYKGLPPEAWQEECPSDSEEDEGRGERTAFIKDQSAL
Cytochrome P450 3A4 (Homo sapiens), sequence (P08684 whole entry, looked up): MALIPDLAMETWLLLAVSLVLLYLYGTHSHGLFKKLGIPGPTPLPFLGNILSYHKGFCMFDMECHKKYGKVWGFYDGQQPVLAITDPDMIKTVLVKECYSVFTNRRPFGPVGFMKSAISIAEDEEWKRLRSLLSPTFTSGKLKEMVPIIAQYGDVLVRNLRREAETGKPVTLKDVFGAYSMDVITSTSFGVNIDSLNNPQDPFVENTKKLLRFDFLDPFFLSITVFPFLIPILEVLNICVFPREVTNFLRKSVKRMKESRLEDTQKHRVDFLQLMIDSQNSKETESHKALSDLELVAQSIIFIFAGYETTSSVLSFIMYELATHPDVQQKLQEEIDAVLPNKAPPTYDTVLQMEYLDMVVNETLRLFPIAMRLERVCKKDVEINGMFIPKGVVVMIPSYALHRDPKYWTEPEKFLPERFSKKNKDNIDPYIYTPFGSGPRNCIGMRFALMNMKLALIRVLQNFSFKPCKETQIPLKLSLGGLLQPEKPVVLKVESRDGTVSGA
Cytochrome P450 2D6 (Homo sapiens), sequence (P10635 whole entry, looked up): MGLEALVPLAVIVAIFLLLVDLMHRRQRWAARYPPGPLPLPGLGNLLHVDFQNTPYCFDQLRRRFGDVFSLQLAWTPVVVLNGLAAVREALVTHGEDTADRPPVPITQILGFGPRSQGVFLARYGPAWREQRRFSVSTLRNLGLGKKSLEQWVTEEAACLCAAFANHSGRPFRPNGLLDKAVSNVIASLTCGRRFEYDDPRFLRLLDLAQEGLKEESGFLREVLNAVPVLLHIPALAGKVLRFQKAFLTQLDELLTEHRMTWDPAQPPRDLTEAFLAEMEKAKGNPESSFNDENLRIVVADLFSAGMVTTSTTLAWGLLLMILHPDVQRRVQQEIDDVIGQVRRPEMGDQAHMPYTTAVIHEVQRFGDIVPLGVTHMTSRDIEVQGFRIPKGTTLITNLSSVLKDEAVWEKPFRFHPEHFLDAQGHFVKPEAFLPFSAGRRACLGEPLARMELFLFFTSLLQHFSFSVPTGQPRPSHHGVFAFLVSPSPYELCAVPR
Catechol O-methyltransferase (Homo sapiens), sequence (P21964 whole entry, looked up): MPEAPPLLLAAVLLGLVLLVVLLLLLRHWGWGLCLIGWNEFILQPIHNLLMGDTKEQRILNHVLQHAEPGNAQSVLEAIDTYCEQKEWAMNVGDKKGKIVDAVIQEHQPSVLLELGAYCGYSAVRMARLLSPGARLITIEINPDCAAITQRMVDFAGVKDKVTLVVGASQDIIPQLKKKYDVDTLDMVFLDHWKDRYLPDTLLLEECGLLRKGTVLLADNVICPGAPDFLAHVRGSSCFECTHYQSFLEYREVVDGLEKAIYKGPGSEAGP
Cytochrome P450 2C9 (Homo sapiens), sequence (P11712 whole entry, looked up): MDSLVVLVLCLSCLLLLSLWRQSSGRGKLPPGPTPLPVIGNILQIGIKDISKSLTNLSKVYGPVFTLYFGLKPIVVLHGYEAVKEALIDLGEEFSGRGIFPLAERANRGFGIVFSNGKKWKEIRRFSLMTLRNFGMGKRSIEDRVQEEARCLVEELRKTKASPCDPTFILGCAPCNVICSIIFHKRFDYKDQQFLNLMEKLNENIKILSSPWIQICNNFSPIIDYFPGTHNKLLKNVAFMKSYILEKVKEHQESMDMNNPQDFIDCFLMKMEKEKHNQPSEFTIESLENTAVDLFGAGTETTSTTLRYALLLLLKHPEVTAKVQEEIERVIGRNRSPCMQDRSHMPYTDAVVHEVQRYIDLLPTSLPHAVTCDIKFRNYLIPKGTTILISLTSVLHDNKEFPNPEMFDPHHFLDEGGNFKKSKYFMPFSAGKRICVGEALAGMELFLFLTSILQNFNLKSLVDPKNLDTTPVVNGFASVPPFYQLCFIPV

In the case of `COC(=O)C(C(=O)OC)C1OC23CN(S(=O)(=O)c4ccc(C)cc4)C=CC2(C)C3c2ccccc21` (stereo not given), the Potency result in assay [1] and in assay [2] was “inactive” in each case.
As for `C=CC[C@H]1C(=O)N2[C@@H](C[C@@H](C)[C@@H]2c2ccccc2)[C@@H](CC=C)C(=O)N2[C@H]1C[C@@H](C)[C@@H]2c1ccccc1`, the Potency result in [1] and in assay [2] was “inactive” in each case.
Regarding `C[C@@H]1C(c2ccccc2)=CC(=O)c2nc3ccccc3cc2[C@@H]1C(=O)N1CCCC1`, the Potency entry in assay [1] and in assay [2] was “inactive” each time.
Take `CC(C)=CCC1(CC=C(C)C)C(=O)C(C(=O)c2ccccc2)=C2OC(C)(C)CCC2(CC=C(C)C)C1=O` (stereo not given): the activity change, negative = inhibition was -24.2% [at 11.4 µM] (inactive) in assay [3] and 20.1% [at 11.4 µM] (inactive) in assay [6]. Also, the Potency in assay [4] was 3.98 µM (active). The activity change, positive = activation in assay [5] is -69.3% [at 11.4 µM] (inactive). For the same compound, the activity, negative = inhibition in assay [7] is -5.29% [at 11.4 µM] (inactive). Further, the Potency entry in assay [2] was “inactive”.
`CC1=C[C@@H](COCc2ccccc2)O[C@@]2(C1)C(=O)N(Cc1ccccc1C(F)(F)F)c1ccccc12`: the Potency result in assay [1] and in [2] was “inactive” in each case.
On to `Oc1cc2ccccc2c2ccccc12`, for which the Potency result (with Furin (Homo sapiens); in [9]; in [10]) was “inactive” in each case. For the same compound, the values for the Potency in [8], in assay [11] and in [12] were 44.1 µM (active), 447 µM (active) and 19 µM (active), respectively.
As to `CCOC(=O)O[C@H](C)OC(=O)C1N2C(=O)[C@H](NC(=O)[C@H](N)c3ccccc3)C2SC1(C)C` (stereo not given in full), the Potency entry (with Furin (Homo sapiens); in [13]; in assay [14]; in assay [16]; in [12]; in assay [17]) was “inactive” in each case. The Potency in assay [15] is 26.7 µM (active).
As for `CC(=O)Oc1cc2c(c(C)c1OC(C)=O)CC=C1[C@@]2(C)CC[C@@]2(C)[C@H]3C[C@](C)(C(=O)O)CC[C@]3(C)CC[C@]12C`, the Potency result (with Furin (Homo sapiens); in [18]) was “inactive” in each case. For the same compound, the Potency is 19.2 µM (active) in assay [13]; 21.5 µM (active) in assay [14]; 13.4 µM (active) in assay [15]; 3.49 µM (active) in [16]; 158 µM (active) in [10]; 35.5 µM (active) in [11]. In addition, the Potency in assay [17] is 13.1 µM (active).
Consider `O=C(O)COc1ccc(-c2nccc3c2C(=O)N(Cc2cccc(C(F)(F)F)c2)CC(COc2cccnc2)O3)cc1` (stereo not given), for which the Potency result (with Furin (Homo sapiens); in assay [13]; in assay [14]) was “inactive” each time.
With `Nc1ncnc2c1ncn2[C@@H]1O[C@H](C[C@@H](N)CC[C@H](N)C(=O)O)[C@@H](O)[C@H]1O`, the Potency entry (in the assay with Furin (Homo sapiens); in assay [8]; in assay [12]; in [17]; in assay [19]) was “inactive” throughout. The activity in assay [20] is -81.8%; in assay [22] it was -74.5%; in assay [23], -86.5%. The Potency in assay [21] was 21.7 µM (active).
Turning to `Cc1ccc(OCC(=O)Nc2ccc(C(=O)OCc3cc(=O)n4nc(C5CC5)sc4n3)cc2)cc1`, the Potency entry in the assay with Furin (Homo sapiens) is “inactive”.
Regarding `O=S(=O)(N[C@H]1CO[C@H]2[C@@H]1OC[C@@H]2Nc1nccc(-c2ccc3c(c2)OCO3)n1)c1ccc2ccccc2c1`, in the assay with Furin (Homo sapiens), the Potency was 55.5 µM (active).
